This is an account of results in PubChem BioAssay (Tox21).

The nature of assay [1]: A CellTox Green Cytotoxicity Assay to monitor cytotoxicity in HEK293 cells - 32 hour (AID 1224881). Also: nearly all actives have a fitted effect of over 40% in size. Also: potency is read from the fitted curve at half-maximal effect. The procedure, abridged: (§1)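 Real-time, in one plate: 600 HEK293 cells/well with dead-cell DNA dye, pinned compound after 5 h, 37 C incubation over 40 h; viable cells give no appreciable fluorescence.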
A short description of assay [2]: A CellTox Green Cytotoxicity Assay to monitor cytotoxicity in HepG2 cells - 0 hour (AID 1224882). Also: nearly all actives have a fitted effect of over 35% in size. The method in brief: (§2)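 Cytotoxicity was tracked as dead-cell DNA fluorescence in HepG2 cells treated with test compounds at 37 C; each time-point value comes from one kinetic series spanning 0, 8, 16, 24, 32 and 40 h.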
A short description of assay [3]: A CellTox Green Cytotoxicity Assay to monitor cytotoxicity in HepG2 cells - 32 hour (AID 1224883). Also: nearly all actives have a fitted effect of over 50% in size. Also: potency is read from the fitted curve at half-maximal effect. The method in brief: as §2
Assay [4] can be described thus: A CellTox Green Cytotoxicity Assay to monitor cytotoxicity in HEK293 cells - 8 hour (AID 1224884). Also: nearly all actives have a fitted effect of over 35% in size. The method in brief: as §1
The nature of assay [5]: qHTS RealTime-Glo MT Cell Viability Assay in HepG2 cells - 16 hour (AID 1224885). Also: nearly all actives have a fitted effect of over 50% in size. The procedure, abridged: (§3)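 Viability was tracked continuously by NanoLuc luminescence from prosubstrate reduced by living HepG2 cells, at successive time points over 40 h of compound exposure. Cells with reagent were preincubated 5 h at 37 °C before compound addition.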
(In qHTS, concentration-response curves come from the screen itself.)

A short description of assay [6]: qHTS RealTime-Glo MT Cell Viability Assay in HEK293 cells - 24 hour (AID 1224886). Also: nearly all actives have a fitted effect of over 50% in size. Also: potency is read from the fitted curve at half-maximal effect. As to activity change, negative = cytotoxicity: top concentration of the series differs between compounds. The procedure, abridged:
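Viability tracked continuously by luminescence as live cells reduce a prosubstrate for NanoLuc; HEK293 cells preincubated 5 h, compound-treated at 37 C, and read at 0, 8, 16, 24, 32 and 40 h.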

Assay [7] in a line: qHTS RealTime-Glo MT Cell Viability Assay in HEK293 cells - 8 hour (AID 1224887). Also: top concentration of the series differs between compounds; nearly all actives have a fitted effect of over 50% in size. The procedure, abridged:
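Kinetic, non-lysing viability readout. Seed HEK293 (600/well) with reagent, incubate 5 h at 37 C/5% CO2, pin 23 nL compound in DMSO, incubate at 37 C, read luminescence at 0, 8, 16, 24, 32, 40 h.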

Assay [8] is described as follows: A CellTox Green Cytotoxicity Assay to monitor cytotoxicity in HEK293 cells - 16 hour (AID 1224888). Also: nearly all actives have a fitted effect of over 35% in size. The procedure, abridged:
as §1

A short description of assay [9]: qHTS RealTime-Glo MT Cell Viability Assay in HepG2 cells - 0 hour (AID 1224889). Also: nearly all actives have a fitted effect of over 50% in size. The procedure, abridged:
as §3

Assay [10] is described as follows: A CellTox Green Cytotoxicity Assay to monitor cytotoxicity in HepG2 cells - 8 hour (AID 1224890). Also: nearly all actives have a fitted effect of over 45% in size. The method in brief: as §2
Assay [11] in a line: qHTS assay to identify small molecule antagonists of the estrogen receptor alpha (ER-alpha) signaling pathway using the BG1 cell line in the presence of 0.1 nM 17-beta-estradiol - cell viability counter screen (AID 1259241). Also: nearly all actives have a fitted effect of over 40% in size. Also: potency is read from the fitted curve at half-maximal effect. The procedure, abridged:
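Following 5 days in phenol red-free medium with charcoal-stripped serum, VM7Luc4E2 cells received test compounds alongside 0.1 nM 17beta-estradiol (final) at 37C for 22 hr. Live cells were then quantified via protease-substrate fluorescence.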

Assay [12] can be described thus: qHTS assay to identify small molecule antagonists of the androgen receptor (AR) signaling pathway using the MDA cell line in the presence of 0.5 nM R1881 - cell viability counter screen (AID 1259242). Also: nearly all actives have a fitted effect of over 45% in size. The method in brief:
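Cells seeded at 3,000/well and allowed 5 hr at 37C, 0% CO2 before compound transfer and R1881 (0.5 nM final) addition; 16 hr later, live-cell protease fluorescence indicated cytotoxicity.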

Assay [13] can be described thus: qHTS assay to identify small molecule HDAC inhibitors (AID 1259364).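 Also: wild-type HCT-116 cells with endogenous class I/II HDAC activity; top concentration of the series differs between compounds; nearly all actives have a fitted effect of over 45% in size.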 The procedure, abridged:
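HCT-116 wt cells, 1,500/well, overnight attach. Compounds (DMSO) 2 h, 37 °C. HDAC-Glo I/II, 30 min RT. Luminescence.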

Assay [14] can be described thus: qHTS assay to identify small molecule HDAC inhibitors - cell viability counter screen (AID 1259365). The procedure, abridged:
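HCT-116 wild-type, overnight attachment; 2hr drug exposure, 37C; CellTiter-Glo luminescent ATP readout after 30min RT.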

The nature of assay [15]: qHTS assay to identify small molecule agonists of the sonic hedgehog signaling (Shh) pathway - cell viability counter screen (AID 1259366). Also: nearly all actives have a fitted effect of over 50% in size. The procedure, abridged:
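Compounds in DMSO were pin-transferred onto 3T3 Gli1-Luc cells that had settled 4hr; plates then stood 24hr at 37C and 5% CO2. One hour before the end, CellTiter-Fluor was added and fluorescence recorded.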

Assay [16] can be described thus: qHTS assay to identify small molecule antagonists of the sonic hedgehog signaling (Shh) pathway - cell viability counter screen (AID 1259367). Also: nearly all actives have a fitted effect of over 55% in size. Also: potency is read from the fitted curve at half-maximal effect. The method in brief:
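Tox21 library chemicals were tested on a Gli1-Luc NIH/3T3 clone (2,000 cells/well) stimulated by conditioned medium; viability was quantified as fluorescence from CellTiter-Fluor reagent added at 23 hr.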

The nature of assay [17]: qHTS assay to identify small molecule agonists of the sonic hedgehog signaling (Shh) pathway (AID 1259368; calls by dose curve;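 also: NIH/3T3-derived 3T3Gli1-Luc cells carrying a stable Gli1-driven firefly luciferase reporter; series mostly up to about 92 µM; nearly all actives have a fitted effect of over 15% in size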). The procedure, abridged: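 Following a 24 hr incubation with DMSO-dissolved compounds at 37 C, 5% CO2, Gli1-Luc NIH/3T3-derived cells received luciferase reagent for 30 min at room temperature prior to luminescence measurement.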
The nature of assay [18]: qHTS assay to identify small molecule phospholipidosis (PLD) inducers (AID 1259344; active = well fitted curve in the direction sought with a large enough effect; an effect the other way counts as inactive or inconclusive). The method in brief:
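Image-based: LipidTOX Red pit count/intensity per well and per cell; HepG2, 24 h compound at 37 C, PFA fixation, Hoechst counterstain.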

For assay [19], the target named is Estrogen receptor (Homo sapiens) (UniProt P03372). The assay can be described thus: qHTS assay to identify small molecule antagonists of the estrogen receptor alpha (ER-alpha) signaling pathway using the BG1 cell line in the presence of 0.1 nM 17-beta-estradiol (AID 1259244). Also: nearly all actives have a fitted effect of over 50% in size. Also: potency is read from the fitted curve at half-maximal effect. The method in brief:
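Luciferase signal from VM7Luc4E2 ERE-reporter cells, co-dosed with test compound and 0.1 nM final 17beta-estradiol for 22 h, read with ONE-Glo.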

Each structure is given as a SMILES string. Values joined by “and” are separate entries in the source; they are usually repeats but may differ in a detail not shown here. Equal entries are not always repeated. Results filed as inconclusive are left out. Where a structure was tested more than once in an assay, its records may differ in their call. Active and inactive are the calls of the source. Unless noted, calls follow the shape of the dose curve; as a rule, active = well fitted curve in the direction sought with a large enough effect in the repeat runs; inconclusive = weak or mixed curves; inactive = no such curve, though single readings can be large; an effect the other way counts as inactive or inconclusive.
% is scaled to controls: 0 for no effect and ±100 for the full control effect.

Chain of Estrogen receptor (Homo sapiens) (P03372 whole entry, looked up): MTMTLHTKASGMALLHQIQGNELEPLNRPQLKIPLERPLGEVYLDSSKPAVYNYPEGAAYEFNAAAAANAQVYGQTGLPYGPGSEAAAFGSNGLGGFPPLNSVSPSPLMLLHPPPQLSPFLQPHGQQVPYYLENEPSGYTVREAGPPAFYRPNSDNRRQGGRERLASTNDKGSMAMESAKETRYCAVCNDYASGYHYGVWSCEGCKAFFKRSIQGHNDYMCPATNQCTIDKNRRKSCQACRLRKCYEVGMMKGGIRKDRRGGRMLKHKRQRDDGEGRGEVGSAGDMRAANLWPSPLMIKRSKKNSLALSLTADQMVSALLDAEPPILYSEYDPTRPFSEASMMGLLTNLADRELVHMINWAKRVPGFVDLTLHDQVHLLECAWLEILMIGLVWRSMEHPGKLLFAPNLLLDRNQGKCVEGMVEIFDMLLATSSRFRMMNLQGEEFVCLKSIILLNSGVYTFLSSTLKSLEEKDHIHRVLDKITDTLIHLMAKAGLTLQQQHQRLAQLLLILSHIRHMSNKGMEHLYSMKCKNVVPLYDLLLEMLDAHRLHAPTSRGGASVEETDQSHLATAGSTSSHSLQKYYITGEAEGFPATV

In the case of `[Cl-].[Cl-].[Sn+2]`, the Potency result in [1], in assay [2], in [3], in assay [4], in assay [5] and in assay [6] was “inactive” throughout. Further, the Potency result in assay [7], in [8], in [9], in [10], in assay [11] and in [12] was “inactive” each time. Moreover, the Potency result in assay [13], in assay [14], in assay [15], in assay [16] and in assay [17] was “inactive” in each case.
On to `CC(=O)[O-].CC(=O)[O-].CC(=O)[O-].[Cr+3]`, for which the Potency entry in [1], in assay [2], in [3], in [4], in [5] and in assay [6] was “inactive” each time. Moreover, the Potency entry in assay [7], in assay [8], in [9], in assay [10], in [11] and in assay [12] was “inactive” throughout. Also, the Potency entry in assay [13], in assay [14], in assay [15] and in assay [17] was “inactive” each time.
As for `O=C(N[C@H]1N=C(c2ccccc2F)c2cccc3c2N(CC3)C1=O)c1cc2ccccc2[nH]1`, the Potency result in assay [1], in assay [2], in assay [3], in [4], in [5] and in assay [6] was “inactive” each time. The Potency result in assay [7], in assay [8], in assay [9], in assay [10], in assay [11] and in [12] was “inactive” each time. Moreover, the Potency entry in [13], in assay [14], in assay [15], in assay [16] and in [17] was “inactive” throughout. Further, in assay [18], the compound was classed as inactive.
As to `Cc1ccn2nc(S(=O)(=O)Nc3c(F)cccc3F)nc2n1`, the Potency result in assay [1], in assay [2], in [3], in [4], in assay [5] and in [6] was “inactive” in each case. In addition, the Potency result in assay [7], in [8], in [9], in assay [10], in [11] and in assay [12] was “inactive” each time. The Potency entry in [13], in assay [14], in assay [15], in assay [16] and in [17] was “inactive” in each case.
In the case of `CCN(CC)C(=S)S`, the Potency in assay [1] is 17.5 µM (active) and 4.87 µM (active) and 11 µM (active); in assay [3] it was “inactive and 6.88 µM (active) and 21.9 µM (active)”; in assay [6] it was 4.87 µM (active) and 12.3 µM (active); in [11], 15.3 µM (active); in [19], 13.6 µM (active); in assay [16], 7.65 µM (active) and inactive. In addition, the Potency result in [2], in assay [4], in assay [5], in [7], in assay [8] and in assay [9] was “inactive” each time. Moreover, the Potency result in assay [10], in [13], in assay [14] and in assay [17] was “inactive” throughout.
`CN1C2CCC(C)(C)C1CC(OC(=O)C(O)(c1cccs1)c1cccs1)C2` (stereo unspecified): the Potency result in assay [1], in [2], in assay [3], in assay [4], in assay [5] and in assay [6] was “inactive” throughout. Moreover, the Potency entry in [7], in assay [8], in assay [9], in assay [10], in assay [11] and in assay [12] was “inactive” each time. Besides, the Potency result in [19], in assay [16] and in assay [17] was “inactive” throughout.
For `Clc1c(Cl)c(Cl)c(Cl)c(Cl)c1Cl`, the cytotoxicity increase in [1] was -13.5% [at 6.97 µM] (inactive); in [3] it was -1.01% [at 6.97 µM] (inactive); in assay [4], -13.2% [at 6.97 µM] (inactive); in [10], 1.99% [at 6.97 µM] (inactive). Further, the cytotoxicity in [2] is 1.34% [at 6.97 µM] (inactive). Besides, the activity change, negative = cytotoxic in [5] was -0.903% [at 6.97 µM] (inactive). The activity change, negative = cytotoxicity in assay [6] is 2.9% [at 6.97 µM] (inactive); in [7] it was 4.5% [at 6.97 µM] (inactive); in assay [9], 6.05% [at 6.97 µM] (inactive); in assay [11], 2.59% [at 8.39 µM] (inactive); in assay [14], 0.165% [at 8.39 µM] (inactive). Besides, the activity change was -13.4% [at 6.97 µM, stronger effect = higher value] (inactive) in [8] and -0.252% [at 8.39 µM, stronger effect = higher value] (inactive) in assay [17]. For the same compound, the viability change, negative = cytotoxic in assay [12] is 0.413% [at 8.39 µM] (inactive); in assay [15] it was 1.7% [at 8.39 µM] (inactive); in [16], 2.78% [at 8.39 µM] (inactive). For the same compound, in [13], the activity change, negative = inhibition is 1.74% [at 8.39 µM] (inactive).
